# From paper PMC11006913
# Molecular target: T1, SIX6 (Homo sapiens, UniProt O95475 114-200, H141N)
# T1 sequence: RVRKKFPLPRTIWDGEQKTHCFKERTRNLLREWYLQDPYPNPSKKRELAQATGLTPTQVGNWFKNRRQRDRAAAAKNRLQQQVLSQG
# Experiment: PBM; 200 nM protein, PBS
# Details: dsDNA, one strand shown
row,Sequence,binding signal
1,CCAGTGCG,"9 upbm affinity estimate (log intensity, higher = more binding, comparable within an allelic series)"
2,GATATCCA,"11 upbm affinity estimate (log intensity, higher = more binding, comparable within an allelic series)"
3,ATATCATG,"11.1 upbm affinity estimate (log intensity, higher = more binding, comparable within an allelic series)"
4,CATGATCA,"10.3 upbm affinity estimate (log intensity, higher = more binding, comparable within an allelic series)"
5,GTGATATA,"11.3 upbm affinity estimate (log intensity, higher = more binding, comparable within an allelic series)"
6,GGCCCCAA,"8.92 upbm affinity estimate (log intensity, higher = more binding, comparable within an allelic series)"
7,AGTATCAT,"11.5 upbm affinity estimate (log intensity, higher = more binding, comparable within an allelic series)"
8,AGGGTATC,"11.2 upbm affinity estimate (log intensity, higher = more binding, comparable within an allelic series)"
9,AGGGCCCG,"8.98 upbm affinity estimate (log intensity, higher = more binding, comparable within an allelic series)"
10,GGCCTCCA,"8.87 upbm affinity estimate (log intensity, higher = more binding, comparable within an allelic series)"
11,ACTGCCGG,"9.15 upbm affinity estimate (log intensity, higher = more binding, comparable within an allelic series)"
12,GGCCCCGA,"8.92 upbm affinity estimate (log intensity, higher = more binding, comparable within an allelic series)"
13,GCCAGTCC,"8.9 upbm affinity estimate (log intensity, higher = more binding, comparable within an allelic series)"
14,GCAGTGGC,"8.95 upbm affinity estimate (log intensity, higher = more binding, comparable within an allelic series)"
15,GCGCTGCC,"8.81 upbm affinity estimate (log intensity, higher = more binding, comparable within an allelic series)"
16,CCGGCGCC,"8.96 upbm affinity estimate (log intensity, higher = more binding, comparable within an allelic series)"
17,CAGGGCGC,"9.07 upbm affinity estimate (log intensity, higher = more binding, comparable within an allelic series)"
18,CCCCGAGG,"8.99 upbm affinity estimate (log intensity, higher = more binding, comparable within an allelic series)"
19,AGCTCCGC,"8.98 upbm affinity estimate (log intensity, higher = more binding, comparable within an allelic series)"
20,GATATCAC,"11.4 upbm affinity estimate (log intensity, higher = more binding, comparable within an allelic series)"

row,Sequence,binding signal
1,GATACCCC,"11.5 upbm affinity estimate (log intensity, higher = more binding, comparable within an allelic series)"
2,ACTGATAC,"11.3 upbm affinity estimate (log intensity, higher = more binding, comparable within an allelic series)"
3,ATATACAC,"10.9 upbm affinity estimate (log intensity, higher = more binding, comparable within an allelic series)"
4,CGGCCTTC,"8.82 upbm affinity estimate (log intensity, higher = more binding, comparable within an allelic series)"
5,CCGGGGCC,"9.12 upbm affinity estimate (log intensity, higher = more binding, comparable within an allelic series)"
6,AGCGGCGC,"8.85 upbm affinity estimate (log intensity, higher = more binding, comparable within an allelic series)"
7,CGGTATCA,"11.3 upbm affinity estimate (log intensity, higher = more binding, comparable within an allelic series)"
8,GTATCAAA,"11.4 upbm affinity estimate (log intensity, higher = more binding, comparable within an allelic series)"
9,CAGTGGCC,"8.99 upbm affinity estimate (log intensity, higher = more binding, comparable within an allelic series)"
10,GATATCTA,"11.1 upbm affinity estimate (log intensity, higher = more binding, comparable within an allelic series)"
11,CCCTCTGC,"9.02 upbm affinity estimate (log intensity, higher = more binding, comparable within an allelic series)"
12,CGGCGGAA,"8.85 upbm affinity estimate (log intensity, higher = more binding, comparable within an allelic series)"
13,CAGTATCA,"11.1 upbm affinity estimate (log intensity, higher = more binding, comparable within an allelic series)"
14,CGCAAGCG,"8.99 upbm affinity estimate (log intensity, higher = more binding, comparable within an allelic series)"
15,AGGCGCCC,"8.7 upbm affinity estimate (log intensity, higher = more binding, comparable within an allelic series)"
16,CCGCCAGC,"9.07 upbm affinity estimate (log intensity, higher = more binding, comparable within an allelic series)"
17,ATGGCCGC,"8.75 upbm affinity estimate (log intensity, higher = more binding, comparable within an allelic series)"
18,GGATATCA,"11.4 upbm affinity estimate (log intensity, higher = more binding, comparable within an allelic series)"
19,CTCGATAC,"10.6 upbm affinity estimate (log intensity, higher = more binding, comparable within an allelic series)"
20,CGCAGCGC,"9.04 upbm affinity estimate (log intensity, higher = more binding, comparable within an allelic series)"
